In the supplement of paper PMC12645437, “Orthogonal IMiD-Degron Pairs Induce Selective Protein Degradation in Cells” (ACS Chemical Biology, 2025):
Over roughly 8,300 sequences, “log2 fold change of degron read counts, EGFP-low vs EGFP+ sorted cells (limma voom), compound-induced degradation” has its median near -1.1; the highest 2% begin near 3.2. This excerpt belongs to a sample that is enriched for the highest values.

T1: CRBN, Q96SW2
T1 chain: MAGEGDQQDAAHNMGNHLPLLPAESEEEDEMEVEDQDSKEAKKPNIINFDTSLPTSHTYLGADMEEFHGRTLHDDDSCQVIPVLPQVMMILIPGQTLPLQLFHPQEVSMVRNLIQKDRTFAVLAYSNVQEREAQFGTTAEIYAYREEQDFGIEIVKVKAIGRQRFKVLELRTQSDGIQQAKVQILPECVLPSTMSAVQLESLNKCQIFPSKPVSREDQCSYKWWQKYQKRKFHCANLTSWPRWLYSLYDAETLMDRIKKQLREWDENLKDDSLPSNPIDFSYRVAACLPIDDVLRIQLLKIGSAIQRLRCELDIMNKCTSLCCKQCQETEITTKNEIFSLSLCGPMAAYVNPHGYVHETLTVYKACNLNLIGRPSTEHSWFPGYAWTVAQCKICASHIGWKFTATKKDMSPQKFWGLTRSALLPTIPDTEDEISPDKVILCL

B1: 46F_47R_49P_50I_52G_53A_54C_55F_67L_, Q9UKT9 (peptide)
chain: FRCPICGACFTQKGNLLRHIKL
B2: 46F_47K_49P_50I_52G_53A_54C_55F_67L_, Q9UKT9 (peptide)
chain: FKCPICGACFTQKGNLLRHIKL
B3: 46F_47H_49P_50I_52G_53A_54C_55F_67L_, Q9UKT9 (peptide)
chain: FHCPICGACFTQKGNLLRHIKL
B4: 46F_47G_49P_50I_52G_53A_54C_55F_67L_, Q9UKT9 (peptide)
chain: FGCPICGACFTQKGNLLRHIKL
B5: 46F_47E_49P_50I_52G_53A_54C_55F_67L_, Q9UKT9 (peptide)
chain: FECPICGACFTQKGNLLRHIKL
B6: 46F_47F_49P_50I_52G_53A_54C_55F_67L_, Q9UKT9 (peptide)
chain: FFCPICGACFTQKGNLLRHIKL
B7: 46L_47Q_49E_50I_52G_53F_54F_55C_67L_, Q9UKT9 (peptide)
chain: LQCEICGFFCTQKGNLLRHIKL
B8: 46F_47V_49E_50I_52G_53R_54L_55F_67L_, Q9UKT9 (peptide)
chain: FVCEICGRLFTQKGNLLRHIKL

Molecular target: T1, CRBN, Q96SW2
Test: log2 fold change of degron read counts, EGFP-low vs EGFP+ sorted cells (limma voom), compound-induced degradation; higher = more compound-induced degradation of the degron-EGFP fusion; degrons are variants of IKZF1/3 zinc finger 2; compound dose not given here
Conditions: Jurkat, 18 h
Method: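 Pooled library of 8380 IKZF3 ZF2 degron mutants (positions 146-167 varied within the IKZF3 130-189 degron; only the varied core is printed, flanks not printed) fused to EGFP with IRES-mCherry, lentivirally expressed in Jurkat cells. mCherry+ cells were treated with one IMiD compound for 18 h (dose not stated) and FACS-sorted into EGFP-low and EGFP+ populations. Degron sequences were counted by NGS, and log2FC (EGFP-low vs EGFP+) was estimated by limma voom over 3 biological replicates.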

[1] = compound: compound 19 (5-tert-butyl-thalidomide)
[2] = compound: compound 22 (5-morpholino-thalidomide)
[3] = compound: compound 33 (diphenyl IMiD analogue)
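Note: pooled lentiviral library of zinc finger degron-EGFP fusions in mCherry-positive Jurkat cells, FACS-sorted after compound exposure, with degron abundance counted by next-generation sequencing.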

Sequence | log2 fold change of degron read counts [1] | log2 fold change of degron read counts [2] | log2 fold change of degron read counts [3] | log2 fold change of degron read counts (compound: thalidomide)
B1 | -0.121 | 0.343 | 1.61 | 1.35
B2 | -0.511 | -2.33 | -2.58 | -0.71
B3 | 2.71 | 2.64 | 2.08 | 0.899
B4 | 3.9 | 2.82 | 2.74 | 1.24
B5 | 0.233 | -0.321 | 2.66 | 2.94
B6 | 3.22 | 3.44 | 2.28 | 1.16
B7 | -0.636 | -0.227 | 0.554 | 1.77
B8 | -1.71 | -1.28 | -0.137 | 0.207
